Results on 63 sequences are retold here after the supplement of paper PMC11417369.

± gives the standard deviation of the averaged measurements. Over roughly 25,000 sequences, “ln(normalized median fluorescence intensity)” has its median near 10; the highest 2% begin near 12. What follows is part of a selection rich in the highest values, with near analogues and random picks from the rest.

The test system of the assay is PfAP2-G AP2 domain (GST-tagged). Briefly: gcPBM binding intensity (ln(normalized median fluorescence intensity)); higher = stronger DNA binding. A digest of the protocol: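 Alexa488 anti-GST antibody, scanned at 488 nm, detected GST-tagged P. falciparum DNA-binding domains that had been expressed in E. coli and incubated for 1 h on an Agilent 4 × 180k array. The array carried primer-extended double-stranded 36-bp intergenic genomic probes and negative controls. Binding intensity is the highest Masliner-normalised natural-log median intensity across replicate spots of either orientation of each probe.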
On to “TTTTTTAAAAATAACTGTACAGAGGCTGTTAGGATA [XGTACX_site2521]”, for which the “gcPBM binding intensity (ln)” value came to 11 ± 0.4. In the case of “TTAACAAAATTTCCGTGTACGTAAATAAGAACATAG [XGTACX_site7200]” it was 11.8 ± 0.95; in that of “GTCGCCAAAAGGTGTACACATAATGCATTATCATAA [CACACA_site6112]”, 11.7 ± 0.88; in that of “AAAAATATAATATAATGTACACAAAAAAAAAAAAAT [XGTACX_site4914]”, 11.6 ± 0.91. For “TTATGTATAAACACACGTACACACACTAAGTATATC [XGTACX_site3254]”, the “gcPBM binding intensity (ln)” value turned out to be 11.5 ± 1. Next, “AGAAAAAAAAAAAGTACACACATATAATATATATAT [CACACA_site2973]”: 11.6 ± 1.2; “ATAATCACAAATAATTGTACATTTTGTTATATATAT [XGTACX_site7704]”: 10.8 ± 0.45; “TTTCATGTTTTAAAGTGTACATAAATATATTATATG [XGTACX_site3367]”: 11.5 ± 0.89. Regarding “TATATATATATAATGTGTACACAAATATATATTATA [XGTACX_site8786]”, the “gcPBM binding intensity (ln)” value is 11.7 ± 1.1.

With “ATTAACACATTTAAGTGTACATATATAAATATATAT [XGTACX_site7098]”, the “gcPBM binding intensity (ln)” value was 11.4 ± 0.83. Next, “ACGTATAATATGTACACACACATATATACAAAAAAA [CACACA_site917]”: 11.5 ± 1.1.

On to “TTTTTTTTTTTAAATTGTACTTATTTTATATTATAT [XGTACX_site1077]”, for which the “gcPBM binding intensity (ln)” value is 11.4 ± 0.9.

For the sequence “TAGTATTAAAATATTTGTACTTATATGTATTATATA [XGTACX_site538]”, the “gcPBM binding intensity (ln)” value came out at 11 ± 0.69. “TAAATTATATTATGCACACTTAAAAATATATTTAAC [CACACA_site3512]”: the “gcPBM binding intensity (ln)” value amounted to 10.07 ± 0.085. Next, “TTTTTTTTATTAGTGTGTACGCATTTATTTATACAT [XGTACX_site1599]”: 11.7 ± 0.88; “TAATATATTTATAAGTGTACACATTATATAAATCCC [XGTACX_site8875]”: 11.7 ± 0.74. On to “AGGTACTTTTTTAAAACACACATATAACATATACAC [CACACA_site6629]”, for which the “gcPBM binding intensity (ln)” value was 11.3 ± 1.1. Next, “TGTAGAGCGCAAAGTAGTACTACAAATTATGGAGGG [XGTACX_site3022]”: 11.8 ± 1; “TTATATACATAAAAATGTACTTTTTATAAAATATAT [XGTACX_site8281]”: 11.2 ± 1; “AGTATAAAATAAATGTGTACACAAGAAAATATGTTA [XGTACX_site8381]”: 11.8 ± 0.93. Next, “TATACATTTTTATAAAGTACACAAAAATAAATATAA [XGTACX_site1647]”: 11.5 ± 0.95; “TTATAATTGTAAGGTAGTACATATAAATCAAATAAT [XGTACX_site7190]”: 11.5 ± 0.94; “AATTTGAAATAAAGTAGTACAGTATATAAAAATATA [XGTACX_site128]”: 11.8 ± 1.1. Consider “ATATATATATATATATGTACTTAATATTTCTTATTT [XGTACX_site6206]”, for which the “gcPBM binding intensity (ln)” value turned out to be 11 ± 0.76.

Take “AGTAGATATAAAAGGAGTACACATATATATATAAAT [XGTACX_site4375]”: the “gcPBM binding intensity (ln)” value was determined as 11.6 ± 1. Next, “ATTTTAGATGAAAAAGCACACAACATATATATATAT [CACACA_site2295]”: 10.2 ± 0.43; “ATACACATATGTTAATGTACACATATATAATATTTA [XGTACX_site163]”: 11.3 ± 0.78.

On to “TATATTTTTATTGAACGTACAAAAAGTCGAAAACAG [XGTACX_site3967]”, for which the “gcPBM binding intensity (ln)” value is 11.4 ± 0.74. Turning to “AAAAATATATAATAAAGTACACATAAATGAATAAAT [XGTACX_site329]”, the “gcPBM binding intensity (ln)” value was 11.5 ± 0.81. As for “ACTATTTTCTTCAAAACATGCACCACATAAACATAA [TGCATGCA_site200]”, the “gcPBM binding intensity (ln)” value was determined as 10.6 ± 0.51.

Consider “GATATTTTTTTCGAAAGTACAAAAAAAAATATTTCC [XGTACX_site4389]”, for which the “gcPBM binding intensity (ln)” value is 11 ± 0.72.

As to “TACACATGTTTAAAATGTACGTTTTATAACACACAC [XGTACX_site8229]”, the “gcPBM binding intensity (ln)” value is 11.3 ± 0.82. Next, “TTTTTTTTTTTTTACACACACAAAATATTATCTGTA [CACACA_site5378]”: 9.83 ± 0.42. Next, “TTAAGAAACAAAGAAAGTACACAACATAATATAGAA [XGTACX_site477]”: 11.4 ± 0.69.

Regarding “AAAGAAAAAAAAAAAAGTACATAAATATAAAAAGAA [XGTACX_site6753]”, the “gcPBM binding intensity (ln)” value was 11.5 ± 0.89. In the case of “ATTTTAAATATTTGTGGTACCCCTTTTTTGTAACAA [XGTACX_site5590]” it was 11.8 ± 1.1. Next, “AAAATTCATCCAACAAGTACATAAATATAATATTAT [XGTACX_site4596]”: 11.3 ± 0.79; “ATTTATATATTTATACGTACTTATATATTGTTACAT [XGTACX_site6254]”: 11.2 ± 0.73.

For “TTTTTATAAAAATGAACACACACATATATATATATA [CACACA_site9160]”, the “gcPBM binding intensity (ln)” value came out at 10.2 ± 0.49. For the sequence “TTTTATGAAAAATGGCTTATCTGTAAAGAAGTGGAG [CACACA_negctrl_site1586]”, the “gcPBM binding intensity (ln)” value is 10.3 ± 0.36. Take “TTTTTTTGCGCGGGAAGAATAAAATTTATAGAATAT [TGCATGCA_negctrl_site306]”: the “gcPBM binding intensity (ln)” value came to 10.4 ± 0.36. Next, “ACAGAAAATAAAATTTGTACATATATAGAATAAAGA [XGTACX_site3014]”: 10.8 ± 0.39; “TAAAAATATATGTATACACACATATATATATATATA [CACACA_site3951]”: 10 ± 0.38.

On to “TTAATATATTATATTTGTACATATATATATATACAA [XGTACX_site4798]”, for which the “gcPBM binding intensity (ln)” value came to 10.9 ± 0.62. Regarding “TATTTGTTTTTATATAGTACATAAATATATATATAT [XGTACX_site7834]”, the “gcPBM binding intensity (ln)” value was 10.9 ± 0.61. In the case of “TATATTTTTATATTTTGTACATATAGTAAATATAAA [XGTACX_site4768]” it was 10.8 ± 0.51; in that of “ATATATATACTGTGTACACAAATATATATTATATAT [CACACA_site6104]”, 11.6 ± 0.84; in that of “TAGTATAATATGAACACACACACACGCACAAAAAAA [CACACA_site7035]”, 10.4 ± 0.2. Next, TTTCTTTTTAAATAGGTGCATATTTTTATAAATATA: 10.1 ± 0.38. As to “CATATATAACATATAACACACATACTTAGTATTACA [CACACA_site5674]”, the “gcPBM binding intensity (ln)” value was 10.1 ± 0.24.

“ACATTAAAAAAAAAATGTACATAAATATTTTTCCTT [XGTACX_site4361]”: the “gcPBM binding intensity (ln)” value came to 11.1 ± 0.59. As for “AATAATGTATGAAATAAACACACAAGTAAGTACATA [CACACA_site8776]”, the “gcPBM binding intensity (ln)” value was determined as 11.7 ± 0.91. Next, “TAATAAATCAAATGCACACACACAAAAAAAAAAAAA [CACACA_site161]”: 10 ± 0.49; “GTTTGGTGGTGTTTTGGTACGTACGGGGGTGTATGT [XGTACX_site1211]”: 11.7 ± 0.85; “CTTTTGCCCAAAAAGGTACACACCACAATGTACATA [CACACA_site809]”: 11.6 ± 0.91. Next, “CCTTTATAAAAAAGTAGTACACAATGAATTTATAAT [XGTACX_site5523]”: 11.8 ± 1; “ATTTTTTTATTTTTGTGTACTTATAAGAATATTAAT [XGTACX_site4850]”: 11.7 ± 1.1.

On to “TTAAGAAAAAAAAAAAGTACACACATATAATATATA [XGTACX_site6268]”, for which the “gcPBM binding intensity (ln)” value stood at 11.6 ± 1. Next, “ATATGTATATTTTTTTGTACGTATTTATGTGTGTGT [XGTACX_site2093]”: 11.4 ± 0.84; “ATATATATATATATATGTACTCATATTTTATTATTT [XGTACX_site898]”: 11.4 ± 0.94; “ATATATATAATAAATACACACATTTATATAGATAAA [CACACA_site3254]”: 9.925 ± 0.092.

Consider “ATATATATATAATGTGTACACACATATGTATTTATA [CACACA_site8170]”, for which the “gcPBM binding intensity (ln)” value was found to be 11.7 ± 0.67. Next, “ATGTACATTTTTTTCACACATACATTAATTTATGAG [CACACA_site5801]”: 11.3 ± 0.87.
